CCHF vOTU inh: CCHFV vOTU protease inhibitors, primary screen, biochemical, Pep-AMC substrate, fluorescence; AID 651958, 2012; actives 0.55% (n = 370,000); inhibition, % at 11.5 µM; Crimean-Congo hemorrhagic fever virus L polyprotein viral ovarian tumor (vOTU) protease …; in the data active means inhibition above about 30%
DUSP3 inh: VHR1 phosphatase inhibitors, primary screen, biochemical, absorbance, uHTS | inhibition, % at 13.3 µM | actives 0.52% (n = 290,000) | recombinant VHR phosphatase, pNPP absorbance; in the data active means inhibition above about 50%
SARS 3CLpro inh: SARS-CoV 3CLpro protease inhibitors, primary screen, biochemical, quenched FRET; inhibition, % at 6 µM; recombinant SARS-CoV 3CLpro, quenched FRET peptide cleavage; AID 1706, 2009; actives 0.14% (n = 290,000); in the data active means inhibition above about 12%
PriA SSB inh: inhibitors of Klebsiella pneumoniae PriA binding to SSB C-terminal tail, primary screen, biochemical, AlphaScreen | actives 0.6% (n = 430,000) | inhibition, % at 33 µM | AID 1272365, 2023 | AlphaScreen SSBct-PriA binding, biotinylated peptide; in the data active means inhibition mostly above about 37%, no sharp cut-off; inactive means mostly below about 20%
RecA intein inh: Mtb RecA intein splicing inhibitors, primary screen, biochemical, fluorescence, HTS; Protein RecA (Mycobacterium tuberculosis (strain ATCC 25618 / H37Rv)), P9WHJ3; cell-free RecA intein splicing; inhibition, % (no concentration beside the values); actives 0.75% (n = 290,000); in the data active means inhibition above about 30%
Target sequence (P9WHJ3 whole entry, looked up): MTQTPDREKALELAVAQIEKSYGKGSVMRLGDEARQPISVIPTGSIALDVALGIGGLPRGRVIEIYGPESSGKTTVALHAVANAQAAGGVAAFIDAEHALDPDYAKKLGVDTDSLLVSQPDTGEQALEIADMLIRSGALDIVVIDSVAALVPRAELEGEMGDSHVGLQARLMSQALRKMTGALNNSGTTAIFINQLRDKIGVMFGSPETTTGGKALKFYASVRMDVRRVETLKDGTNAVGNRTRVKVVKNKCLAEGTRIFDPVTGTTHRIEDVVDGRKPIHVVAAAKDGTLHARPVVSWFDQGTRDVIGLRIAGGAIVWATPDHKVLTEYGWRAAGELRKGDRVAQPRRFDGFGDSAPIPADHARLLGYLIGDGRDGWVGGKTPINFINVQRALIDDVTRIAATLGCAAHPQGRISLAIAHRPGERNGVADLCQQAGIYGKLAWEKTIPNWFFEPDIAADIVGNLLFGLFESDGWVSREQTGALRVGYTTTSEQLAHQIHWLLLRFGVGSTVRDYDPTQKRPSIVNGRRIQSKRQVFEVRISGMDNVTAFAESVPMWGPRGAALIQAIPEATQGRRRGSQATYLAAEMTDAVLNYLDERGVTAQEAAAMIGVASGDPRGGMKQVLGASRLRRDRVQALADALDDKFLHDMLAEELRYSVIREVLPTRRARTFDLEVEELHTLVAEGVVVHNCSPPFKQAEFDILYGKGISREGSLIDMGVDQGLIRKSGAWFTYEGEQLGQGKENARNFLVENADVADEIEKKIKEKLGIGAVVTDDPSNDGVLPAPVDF
Numbers stand for hits; n = inactive; x = no result given. Sampled rows, rich in hits. Any-hit rate of the full collection: about 1.7%.

SMILES	CCHF vOTU inh	DUSP3 inh	SARS 3CLpro inh	PriA SSB inh	RecA intein inh
Cc1cc([N+](=O)[O-])c2[nH]c(C(=O)N/N=C/c3ccccc3C(=O)O)c(-c3ccccc3)c2c1	n	90	n	x	n
Cc1cccc(Nc2c([N+](=O)[O-])cc(C(=O)N3CC(=O)Nc4ccccc43)cc2[N+](=O)[O-])c1	n	n	n	n	x
CCOC(=O)c1c(C)oc2c1c(C=Nc1ccc(OCC)cc1)c(O)c1ccccc12	x	x	x	n	x
CC(=O)Cc1nc2ccccc2[nH]c1=O	x	x	x	n	x
Cc1ccc(C(=O)Nc2nc(-c3ccccn3)cs2)cc1S(=O)(=O)N1CCCCC1	x	x	x	65	x
O=C(NNC(=O)c1cc2cc(Br)ccc2oc1=O)c1ccc(O)cc1O	n	60	n	n	n
O=C(Nc1ccccc1F)c1cc(C2CCN(C(=O)c3c[nH]c(=O)c(Cl)c3)CC2)[nH]n1	x	x	x	98.0	x
CNC(=O)NC(=O)COC(=O)c1n[nH]c2ccccc12	n	n	n	n	x
O=Nc1ccc(NOC(=O)c2ccccc2Br)cc1	n	n	n	n	n
S=C(NCCN1CCOCC1)Nc1ccc(Cl)cc1Cl	n	n	n	n	n
COc1ccc(C[C@](C)(O)CNC(=O)NC(c2ccccc2)c2ccccc2)cc1	x	x	x	n	x
CC1=NN(c2ccccc2)C(=O)/C1=C\c1cn(C)c2ccccc12	n	n	n	n	39
Cc1cc2ccccc2n1CCNC(=O)Cc1ccccc1	n	n	n	44	n
COC(CN(C(=O)CCl)C(C(=O)NC1CCCC(C)C1C)c1ccc(C)cc1)OC (stereo not drawn)	x	n	n	n	44.9
COc1nn(C)cc1C(=O)N1CCCN(S(=O)(=O)c2cnn(C)c2)CC1	x	x	x	n	x
O=c1c2ccccc2nc2c3ccccc3c(NCc3ccccn3)nn12	n	57	n	n	n
Cc1ccc(S(=O)(=O)N2CCOCC2)cc1C(=O)Nc1nc(-c2cccnc2)cs1	n	n	n	n	n
CCOC(=O)CCC(=O)Nc1ccc2c(c1)CC(=O)N2	x	x	x	n	x
O=C(NCCOc1ccccc1)NCC1CCN(Cc2ccsc2)CC1	x	x	x	n	x
c1ccc(-c2n[nH]c(-c3ccccn3)n2)cc1	n	n	n	42	n
CCOC(=O)C1=C(C)OC(N)=C(C#N)C1c1c(C)nn(-c2ccccc2)c1Cl (stereo not drawn)	n	n	n	n	n
Cc1cccnc1NCc1ccc(O)c2ncccc12	n	n	n	57	n
O=C(NCC(c1ccsc1)N1CCOCC1)c1cccc(C(F)(F)F)c1 (stereo not drawn)	x	x	x	n	x
CC(=O)Nc1cccc(C(=O)CSc2nnc(CCn3ccc(=O)[nH]c3=O)o2)c1	x	x	x	n	x
CCN1CCN(C(c2ccccc2)c2nnnn2Cc2ccc3c(c2)OCO3)CC1 (stereo not drawn)	n	52	n	n	n
SMILES	CCHF vOTU inh	DUSP3 inh	SARS 3CLpro inh	PriA SSB inh	RecA intein inh
CCN1CCc2c(sc3c2C(=O)NC(c2ccccn2)N3)C1 (stereo not drawn)	x	x	x	n	x
COc1ccc(Cl)cc1C(=O)NCC#CCOc1ccc2c(c1)OCO2	x	x	x	n	x
CCOc1ccccc1Oc1cn[nH]c1-c1ccc(OCC=C(C)C)cc1O	x	x	x	n	x
CC(C)[C@H](NC(N)=O)C(=O)NCCc1ccc(Cl)cc1	n	n	n	38.8	n
CCCN1CCCc2cc(CCNS(=O)(=O)c3ccccc3F)ccc21	x	x	x	50	x
O=C(C[C@H]1C/C=C/CC[C@H](Cc2ccc(F)cc2)C(=O)OC[C@H]2CCCN2C1=O)N[C@@H](CO)Cc1ccccc1	x	x	x	n	x
COc1ccc(-c2csc3nc(-c4ccc(C)cc4)oc(=O)c23)cc1OC	n	92	n	n	n
O=C(Nc1nc(-c2ccccn2)cs1)c1ccno1	x	x	x	125	x
CCc1ccc(CN2CCC(C(=O)Nc3cccc(-c4nnc(C)s4)c3)CC2)o1	x	n	n	57	x
Nc1nnc(-c2ccco2)s1	n	n	n	n	n
CC(=NNC(=O)C(C)Oc1ccc([N+](=O)[O-])cc1)c1ccccn1 (stereo not drawn)	x	x	x	47.8	x
O=C(Nc1nnc(SCc2cccc(C(F)(F)F)c2)s1)c1cc(Cl)ccc1Cl	x	x	x	n	x
COc1cccc2cc(C(=O)NC[C@H]3CCCN3c3ccccc3)oc12	x	x	x	29	x
O=C(CN1CCC(c2nnc(-c3ccsc3)o2)CC1)N1CCc2ccccc21	x	x	x	n	x
CCn1ccnc1CNC(=O)c1cc(COc2ccc(OC)c3ccccc23)on1	x	x	x	68	x
COC(=O)c1ccccc1NS(=O)(=O)c1ccc(C(C)(C)C)cc1	x	x	x	n	x
Cc1cccc(-n2c(Cc3cccn3C)nnc2SCC(=O)N2CCN(c3ccccc3)CC2)c1C	x	x	x	36	x
Cc1ccc(C2(CCNCc3ccc(N(C)C)cc3)CCOC(C(C)C)C2)cc1 (stereo not drawn)	n	57.4	n	n	n
CN(Cc1nc(-c2ccccc2)no1)C(=O)c1ccc2c(c1)OCO2	n	x	x	n	n
O=S(=O)(c1ccccc1)c1cc(O)ccc1O	n	n	n	n	n
O=C1C(=O)N(CN2CCN(c3ccccc3Cl)CC2)c2ccccc21	x	x	x	n	x
CCCS(=O)(=O)N1CCC2(CC1)NC(=O)N(Cc1ccc(F)cc1)C2=O	x	x	x	n	x
Cc1ccc(S(=O)(=O)NCC2CCC(C(=O)NC3CCCCC3)CC2)cc1 (stereo not drawn)	n	58	n	n	n
CCC(Sc1ccc2nnc(-c3ccc(F)cc3)n2n1)C(=O)O (stereo not drawn)	n	n	n	n	n
Cc1ccc(C(O)CNC(=O)c2ccc(C#N)cc2)o1 (stereo not drawn)	x	x	x	n	x
SMILES	CCHF vOTU inh	DUSP3 inh	SARS 3CLpro inh	PriA SSB inh	RecA intein inh
CC(=O)c1ccc(NC(=O)c2onc(C)c2Cl)cc1	n	n	n	n	n
COc1ccccc1NC(=O)CSc1nnc(-c2ccccc2)n1Cc1ccco1	x	x	x	55	x
COc1ccc(-c2csc(/C(C#N)=C3\C=CC=CN3C)n2)cc1	x	x	x	142	x
COC(=O)Cn1c(SC/C=C/c2ccccc2)nc2sc(C)c(C)c2c1=O	x	x	x	n	x
CCCCn1c(N)c(N(CCOC)C(=O)CSCc2cccc(C)c2)c(=O)[nH]c1=O	n	x	x	49	n
CC(=NNc1ccc([N+](=O)[O-])cc1)c1c[nH]c2ccccc12	x	x	x	40	x
O=C(Nc1ccc(S(=O)(=O)Nc2nccs2)cc1)c1cccn(OCc2ccccc2F)c1=O	x	x	x	n	x
O=C(CSc1ccc(F)cc1)NCC1CCN(c2nc3ccccc3o2)CC1	x	x	x	n	x
